# Sampled rows, rich in hits. Any-hit rate of the full collection: about 2.2%.
# JMJD2C inh: human JMJD2C demethylase inhibition; Q9H3R0; GST-JMJD2C(1-420) H3K9me3 demethylation, DELFIA europium; inhibition, % at 2.35 µM; 330,000 tested, 0.069% active;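 active = more than half of a compound's replicate wells show inhibition beyond 50%, single wells judged on their own value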;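 note: signal counts dimethyl H3K9 product captured on neutravidin plate; 0% = median of DMSO wells and 100% = 0.3 times that DMSO median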
# MEX-5 binding: C. elegans MEX-5 TCR-2 RNA binding activity; MEX-5/FITC-TCR2 RNA binding, fluorescence polarization; active compounds read low; activity score (negative = inhibition of binding), % at 10 µM; 300,000 tested, 0.38% active; AID 1832; Q9XUB2;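 active = inhibition past about -25% in most replicates, and total fluorescence under double the plate's negative control median, limit read from the data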;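 note: 0% = DMSO and -100% = 5 µM competing unlabeled TCR2 RNA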
# Target sequence (Q9XUB2 whole entry, looked up): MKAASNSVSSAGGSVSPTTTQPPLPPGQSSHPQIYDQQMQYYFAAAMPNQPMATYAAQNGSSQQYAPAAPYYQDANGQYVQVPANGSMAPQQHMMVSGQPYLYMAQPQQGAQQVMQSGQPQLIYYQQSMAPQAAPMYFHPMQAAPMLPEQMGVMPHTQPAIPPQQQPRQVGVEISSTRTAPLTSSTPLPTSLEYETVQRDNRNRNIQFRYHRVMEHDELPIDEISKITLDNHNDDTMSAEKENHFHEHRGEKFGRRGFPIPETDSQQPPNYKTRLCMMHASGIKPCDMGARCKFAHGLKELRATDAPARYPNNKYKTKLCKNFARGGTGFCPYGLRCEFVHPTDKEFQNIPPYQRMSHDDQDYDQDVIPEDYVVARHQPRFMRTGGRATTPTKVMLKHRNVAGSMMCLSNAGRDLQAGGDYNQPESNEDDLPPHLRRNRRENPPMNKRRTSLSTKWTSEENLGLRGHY
# HTR2A ag: agonists of mouse serotonin 5-HT2A receptor (HTR2A). P35363. CHO-K1 mHTR2A beta-arrestin complementation, luminescence; percent of 30 µM serotonin response. activation, % at 7.6 µM. 360,000 tested, 0.66% active;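 active = activation above a run cutoff, the mean activation of all tested compounds plus 3 SD, cut at about 14% in these data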;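 note: 0% = plate median of compound wells and 100% = 30 µM serotonin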
# V-ATPase pHluor: regulators of yeast V-ATPase proton transport | response, % at 10 µM | S. cerevisiae, pHLuorin cytosolic pH fluorescence | 350,000 tested, 0.37% active; in the data active = response mostly above about 7.3%, no sharp cut-off; inactive = mostly below about 5.4%; note: actives read high
# Exocytosis inh: lytic granule exocytosis inhibition; TALL-104 LAMP-1 surface exposure, flow cytometry; cells stimulated with thapsigargin and PMA; inhibition, % at 10 µM; 360,000 tested, 0.66% active; AID 651702;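 active = inhibition above about 55%, limit read from the data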
# VLA-4 inh: inhibition in a human VLA-4 binding assay; P13612; VLA-4 expressing cells, ligand binding flow cytometry; inhibition, % (about 7 µM as worked out from the volumes in the protocol); 330,000 tested, 0.2% active; in the data active = inhibition above about 50%
# An asterisk follows results filed as active; u = inconclusive; x = no result shown; ! = not active in a repeat.
SMILES,JMJD2C inh,MEX-5 binding,HTR2A ag,V-ATPase pHluor,Exocytosis inh,VLA-4 inh
O=C(Nc1ccccn1)c1ccc(S(=O)(=O)N2CCCCC2)cc1,-2.0,0.8,-3.4,1.3,-2.7,-4.8
Cc1nc(NC(=O)c2cccc(-c3cc4ccccc4oc3=O)c2)ccc1Br,-7.3,0.2,2.4,-0.5,-3.5,5.2
O=C(Nc1ccc2c(c1)CCCN2C(=O)c1ccccc1)c1ccccc1,1.0,1.0,5.0,-1.9,-0.4,3.4
CCOC(=O)c1cc2occc2n1Cc1c(F)cccc1Cl,-1.9,4.7,-0.4,2.8,-0.5,-14.7
CN1CCN(CCCNC(=O)C2CC(=O)N(C3CCCCC3)C2)CC1 (centres undefined),3.3,-1.3,-1.6,-0.7,-1.2,-2.2
Cc1ccc(S(=O)(=O)N2CCN(C(=O)n3ccnc3)CC2)cc1,x,x,1.9,1.0,0.8,0.7
N#C/C(=C\c1ccc(N2CCOCC2)o1)c1ccccc1,-2.6,7.9,1.0,-1.0,62.6*,-8.8
O=c1cc(N=Nc2ccc(Cl)cc2)[nH]c(=O)[nH]1,-3.2,-8.4,6.4,12.9*,77.3*,10.7
NC(CO)C(=O)NNCc1ccc(O)c(O)c1O (centres undefined),u,-33.4*,4.0,-62.8,-1.2,2.9
O=c1cc(-c2ccccc2)[nH]n1-c1nc2ccccc2[nH]1,-28.4,1.1,-0.1,-0.1,-1.1,-3.5
COCCN1C(=O)/C(=C/c2ccc(OCc3ccc(C(=O)O)cc3)c(OC)c2)SC1=Nc1ccccc1,-15.4,-1.4,2.6,4.2,79.3*,2.3
COc1ccc(C2C(C(=O)c3cccs3)=C(O)C(=O)N2c2nnc(C)s2)cc1OC (centres undefined),3.5,-59.9*,-7.0,-0.3,2.9,3.7
COc1ccc(S(=O)(=O)NCCCN2CCCC2=O)c(OC)c1,-6.3,1.3,1.8,1.3,-6.3,-0.9
CCOc1cc(/C=C(\C#N)C(=O)Nc2cccc(C(=O)O)c2)ccc1OCc1ccccc1Cl,27.5,-0.2,-4.7,-4.6,80.9*,-0.3
Cc1nc2ccccc2c(=O)n1/N=C/c1ccc(O)c(O)c1O,-35.9,-51.7*,2.5,2.6,0.7,12.5
CC(NC(=O)/C(C#N)=C/c1ccc([N+](=O)[O-])o1)c1ccccc1 (centres undefined),-17.2,3.5,-6.6,93.7*,66.9*,-22.3
Cc1ccc(C(C(=O)NCc2ccc(F)cc2)N(Cc2ccco2)C(=O)c2snc(C(N)=O)c2N)o1 (centres undefined),-1.3,-2.4,5.0,0.4,74.1*,9.5
CC(=O)c1ccc(OCC(O)CN2CC(C)OC(C)C2)cc1 (centres undefined),8.5,-2.9,0.2,-5.2,-0.6,2.3
COc1ccccc1NC(=O)c1cc2c(CO)cnc(C)c2oc1=Nc1ccccc1,17.2,0.5,0.9,-3.2,80.6*,-1.2
Cc1ccc(Cl)c2c1=NC(=O)C=2c1[nH]c(=S)[nH]c1O,-5.5,-45.1*,-2.6,2.0,8.5,5.4
CC(C)c1ccc(CNC(=O)C2(C)CCCN2C)cc1 (centres undefined),x,x,-7.4,x,-24.2,x
CCCOc1c(OC)cccc1C1CC(=O)Nc2cc3c(cc21)OCO3 (centres undefined),-2.4,-0.2,3.2,1.8,3.3,1.7
CCc1ccc2c(c1)/C(=C/C(=O)c1cccs1)C(=O)N2,-10.3,0.2,2.7,3.6,104.4*,21.3
Cc1cc(C)nc(N(C#N)CCOc2ccc(Cl)cc2)n1,0.2,2.3,-3.0,-1.4,76.6*,-1.6
O=c1[nH]cnc2c1ncn2-c1ccc(N(CCO)CCO)cc1,x,x,5.4,-4.7,-0.1,x
SMILES,JMJD2C inh,MEX-5 binding,HTR2A ag,V-ATPase pHluor,Exocytosis inh,VLA-4 inh
N#Cc1ccccc1OCCCN1CCC(Cc2ccccc2)CC1,-2.5,-1.0,-7.7,-0.5,32.9,10.1
CCC(C)Sc1cccc(-c2nc3cc(C)ccn3c2NC2CCCCC2)c1 (centres undefined),x,x,-6.4,-4.5,56.6*!,-3.3
CC(=O)c1cccc(S(=O)(=O)N2CCC(C(=O)O)(c3ccccc3)CC2)c1,-4.1,-1.1,-9.4,-7.1,15.5,-0.5
CC(C)(C)OC1NS(=O)(=O)OCC1NCOC(Cl)(Cl)Cl (centres undefined),-3.5,0.7,-4.4,-1.9,-1.9,0.5
Cc1onc(-c2ccccc2Cl)c1C(=O)Nc1cccc2cccnc12,0.8,-0.7,-3.6,0.7,51.1,-6.5
CC(C)c1ccc(CNc2ccc(N3CCOCC3)cc2)cc1,-1.6,-0.9,-5.3,-4.2,-5.3,8.8
Oc1ccc(-c2cnns2)c(O)c1,12.5,-61.4*,1.1,-2.8,-0.7,7.0
CC(=O)N(C)c1ccc(N=Nc2c(C)[nH]n(C(N)=S)c2=O)cc1,0.8,-32.1*,6.0,-0.6,-4.2,8.4
